ATXN2 expr inh: reduces ATXN2 reporter expression in HEK-293 cells; HEK-293 ATXN2-luciferase reporter, luminescence, 24 h; Potency, µM (doses to about 57 µM), for the others: at the top dose activity change, negative = inhibition, usual class: inhibitors; hit rate 0.72% among 360,000; AID 1745845; further: potency means the concentration at half of the fitted maximal effect; on the % scale 0 is the no-effect control and ±100 the full control effect; nearly all actives have a fitted effect of over 55% in size
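ATXN2-luciferase reporter cells (luciferase flanked by upstream and downstream ATXN2 gene portions) were treated 24 h at 37 °C with compounds at up to 57 uM. SteadyGlo luminescence gave expression; GF-AFC fluorescence gave viability.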
HepG2 tox: counter-screen for TGF-b inhibitors: cytotoxicity in HepG2 cells; HepG2 CAGA-GFP viability, ATP luminescence, 18 h; Potency, µM (doses to about 46.1 µM), for the others: top-dose activity change, negative = cytotoxicity, hits mostly cytotoxic; hit rate 0.76% among 410,000; AID 588856; further: potency means the concentration at half of the fitted maximal effect
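HepG2 CAGA-GFP cells (1000/well, DMEM with 1% FBS) received compound, then TGF-beta at 500 pg/mL final, and were incubated 18 hours at 37 degrees C. Viability was read by CellTiter-Glo luminescence. Media-only wells were set as complete cell-killing and DMSO as no toxicity.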
Giardia kill: kills Giardia lamblia; hit rate 0.15% among 340,000; Giardia lamblia trophozoite viability; AID 540267; activity change, % at 7.66 µM, hits read low; in the data active means activity change below about -80%; inconclusive means between about -30% and that limit;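 further: parasites exposed to compound for two days anaerobically before the ATP read; on the % scale 0 is the no-effect control and ±100 the full control effect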
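Media and compound were dispensed first, then trophozoites at 100 cells/well; plates sat 48 hrs at 37 deg C without oxygen before ATP luminescence reagent was added and read after 15-30 min at room temperature.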
ATXN viability: reduces viability in counter-screen for ATXN expression inhibitors | S2 cells (HEK-293 line with an ATXN2-luciferase reporter) viability, CellTiter-Fluor protease fluorescence, 24 h | Potency, µM (highest dose often 56.7 µM), most hits filed as cytotoxic | hit rate 0.49% among 400,000 | AID 651635; further: potency means the concentration at half of the fitted maximal effect; nearly all actives have a fitted effect of over 40% in size
TGFb SMAD3 inh: inhibitors of TGF-b signaling; Potency, µM (doses to about 46.1 µM), inactives show at the highest dose activity, negative = inhibition, usual class: inhibitors; AID 588855; HepG2 CAGA-GFP TGF-b/SMAD3 reporter, GFP fluorescence, 18 h; TGF-beta stimulated, 500 pg/mL final; hit rate 1.2% among 410,000; further: potency means the concentration at half of the fitted maximal effect; on the % scale 0 is the no-effect control and ±100 the full control effect; nearly all actives have a fitted effect of over 65% in size
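Cell-based qHTS in HEPG2 carrying a CAGA-GFP Smad reporter; compounds added before 500 pg/mL final TGF-beta, 18 h incubation at 37 degrees C, GFP fluorescence quantified per cell by imaging cytometry.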
uPA surface inh: inhibitors of cell surface uPA generation. cell surface uPA generation assay, qHTS. Potency, µM (doses to about 38.3 µM), for inactives: top-dose activity change, negative = inhibition, most hits filed as inhibitors. hit rate 0.31% among 330,000. AID 540303; active means well fitted inhibition curve with a large enough effect; inconclusive means small, poorly fitted or top-dose-only effect; inactive means no such curve, though single readings can be large or run the other way; tested in mouse RAW 264.7 cells; further: potency means the concentration at half of the fitted maximal effect; on the % scale 0 is the no-effect control and ±100 the full control effect; nearly all actives have a fitted effect of over 55% in size
* marks the source's active call; other numbers are inactive results; i = inactive; ? = inconclusive; . = not tested or not shown; ! = not confirmed by another sample; [ ] = dose if it differs, or a comment. In the library only some 2.6% were active in any assay of this set; here they are far more common. Unless noted, the call rests on the fitted dose curve; in most records, active means well fitted curve in the direction sought with a large enough effect; inconclusive means small, poorly fitted or top-dose-only effect, or another doubt; inactive means no such curve, though single readings can be large; an effect the other way counts as inactive or inconclusive.

SMILES	ATXN2 expr inh	HepG2 tox	Giardia kill	ATXN viability	TGFb SMAD3 inh	uPA surface inh
Cc1ccc2c(c1)C(Cc1nc3ccccc3c(=O)n1-c1ccc(Br)cc1)C(=O)N2 (stereo not given)	0.0%	-16.6%	.	25.1µM*	?	.
CCOC(=O)Cn1c(=O)oc2cc(S(=O)(=O)Nc3cc(OC)cc(OC)c3)ccc21	.	-32.4%	.	.	?	.
COc1cc2nc(CN3CC=C(c4ccccc4)CC3)[nH]c(=O)c2cc1OC	1µM*	-30.8%	0.6	i	?	3.1%
Cc1cc(C)c2sc(NC(=O)c3ccc([N+](=O)[O-])o3)nc2c1	-23.0%	-24.5%	-81.2*	?	-15.6%	?
CC1(NC(=O)CC(c2ccccc2)(c2ccccc2)c2ccccc2)CCN(CCCc2ccccc2)C1=O (stereo not given)	-12.9%	-21.5%	7.5	?	8.91µM*	?
C/C=C(\C)C(=O)N[C@@H](c1ccccc1)[C@@H](O)C(=O)O[C@H]1C[C@@]2(O)[C@@H](OC(=O)c3ccccc3)C3[C@](C)(C(=O)[C@H](O)C(=C1C)C2(C)C)[C@@H](O)C[C@H]1OC[C@@]31OC(C)=O (stereo not given in full)	-15.5%	1.7%	-0.4	?	4.2%	0.708µM*
CCc1ccc(NC(=O)c2ccc3oc(=O)n(Cc4ccccc4)c3c2)cc1	-15.0%	-21.2%	.	?	?	.
C#CCOCCOCCOCCNc1nc(N2CCN(C(=O)CCCCCCCCCCNC(=O)[C@@H](CCC(=O)O)n3cc(CCCCCN)nn3)CC2)nc(N2CCN(C(=O)CCCCCCCCCCNC(=O)[C@H](CCCCN)n3cc(C[C@@H](C)CC)nn3)CC2)n1	-12.1%	-80.7%	-27.3	.	?	?
Clc1ccc(CO[C@@H](Cn2ccnc2)c2ccc(Cl)cc2Cl)cc1	.	.	.	i	.	.
CN[C@]1(c2ccccc2Cl)CCCCC1=O	.	.	.	i	.	.
O=[N+]([O-])c1ncc[nH]1	-2.8%	.	.	.	.	.
COc1cc(C)c(CN2CC=C(c3ccc(F)cc3)CC2)cc1C	-13.4%	-21.8%	0.8	?	7.3%	-2.5%
CCCCCc1cc(O)c2c3c(c(=O)oc2c1)CN(C)CC3	-11.6%	10µM*	7.6	i	?	9.0%
O=P(Nc1cccc(F)c1)(Oc1ccccc1F)Oc1ccccc1F	-30.4%	-46.6%	-11.2	i	?	-6.4%
Cc1ccc(NC(=O)c2cccn(Cc3ccccc3C)c2=O)c(C)c1	12.6%	-5.7%	.	i	2.1%	.
Oc1ccc2c3c1O[C@H]1[C@@H](O)CC[C@@]4(O)[C@@H](C2)N(CC2CCC2)CC[C@]314	4.3%	-0.7%	-27.6	i	21.1%	16.0%
CCCCC[C@@H]1CCCCC[C@@H](O)C[C@@H](O)[C@H](O)/C=C/C(=O)O1	0.6%	.	.	i	.	.
CC(C)(C)c1csc(NC(=O)Nc2ccccc2)n1	65.0%[11.3 µM]	-45.5%	4.1	i	?	3.2%
COc1cc(=O)n2c(c1C(=O)N(C)Cc1nonc1C)CCN(C(=O)C1C(C)(C)C1(C)C)CC2	.	.	.	i	.	.
O=C1NCN(c2ccccc2)C12CCN(C(c1ccccc1OC(F)(F)F)c1nnnn1-c1ccc3c(c1)OCCO3)CC2 (stereo not given)	0.0%	4.6%	.	22.4µM*	?	.
COc1ccc(C(c2nnnn2Cc2ccccc2)N2CCC3(CC2)C(=O)NCN3c2ccccc2)cc1 (stereo not given)	-6.2%	-1.0%	.	?	11.2µM*	.
COc1ccc(CNC(=O)Cn2c(=O)oc3cc(S(=O)(=O)N4CCCCCC4)ccc32)cc1	.	-35.6%	.	.	-2.3%	.
C=CCC1=C(C)C(OC(=O)C2C(C=C(C)C)C2(C)C)CC1=O (stereo not given)	?	.	.	39.8µM*	.	.
Cc1ccc(N2CCN(C(=O)c3cn(CC4CCCCC4)nn3)C(C)C2)cc1 (stereo not given)	5.6%	-3.6%	15.2	i	?	0.4%
Cc1cccc(-n2ncc3c(NCCCO)ncnc32)c1	37.7%	2.6%	3.4	i	2.2%	1.78µM*
OC(COCc1ccc(Cl)cc1)CN1CC=C(c2ccccc2)CC1 (stereo not given)	-20.3%	28.2µM*!	-6.5	?	?	-1.2%
C#CCOCCOCCOCCNc1nc(N2CCN(C(=O)CCCCCCCCCCNC(=O)[C@H](CCCCN)n3cc(C[C@@H](C)CC)nn3)CC2)nc(N2CCN(C(=O)CCCCCCCCCCNC(=O)[C@H](CCCN=C(N)N)n3cc(C[C@@H](C)CC)nn3)CC2)n1	-20.2%	15.8µM*	12.2	.	12.6µM*	?
